# Bioassay records deposited in PubChem by National Center for Advancing Translational Sciences (NCATS).
# This is a sample that favours compounds with a hit; in the whole collection about 10% have one here.
# CtBP-E1A blk = blocks the CtBP interaction with E1A | activity change, % (no concentration beside the values) | AlphaScreen GST-E1A/His-CtBP binding, 1536-well; active compounds read low | AID 651724 | hit rate 0.49% among 340,000; in the data active means activity change below about -65%; inconclusive means mostly about -30% to -63%; further: on the % scale 0 is the no-effect control and ±100 the full control effect
#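 Steps: dispense buffer (Tris pH 8.0, NaCl 300 mM, TCEP 1 mM, BSA, Tween 20); add 5X protein mix (GST-E1A, His-CtBP, 125 nM each); pin 23 nL compound; 2 h at 37 °C, dark; add 5X beads (50 ug/mL); 1 h; read.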
# JMJD2A Tudor inh = blocks the human JMJD2A Tudor domain; Potency, µM (series often up to 114 µM), for inactives: at the highest dose activity change, negative = inhibition, usual class: inhibitors; AlphaScreen JMJD2A-Tudor / H3K4me3 peptide binding; hit rate 4.4% among 390,000; O75164; further: potency means the concentration at half of the fitted maximal effect; on the % scale 0 is the no-effect control and ±100 the full control effect; nearly all actives have a fitted effect of over 50% in size
# BAZ2B block = BAZ2B (human) inhibition; AlphaScreen BAZ2B-H3K14Ac peptide displacement; Potency, µM (highest dose often 114 µM), inactives show at the top dose activity change, negative = inhibition, actives largely listed as inhibitors; hit rate 4.4% among 360,000; Q9UIF8; further: potency means the concentration at half of the fitted maximal effect; on the % scale 0 is the no-effect control and ±100 the full control effect; nearly all actives have a fitted effect of over 60% in size
#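 AlphaScreen displacement: compounds (up to 110uM) incubated 30 min at room temperature with a preformed 50 nM BAZ2B/50 nM biotinylated H3K14Ac peptide complex in PBS pH 7.4 with Tween-20. Donor and acceptor beads at 10 ug/mL final added, 20 min light-protected before reading.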
# Six1-Eya2 inh = Six1/Eya2 interaction inhibition; AlphaScreen GST-Six1/His-Eya2 binding, biochemical; active compounds read low; activity change, % (concentration not given with the values); hit rate 0.56% among 360,000; AID 651725; Q15475+O00167; in the data active means activity change below about -65%; inconclusive means mostly about -30% to -63%; further: on the % scale 0 is the no-effect control and ±100 the full control effect
# Target sequence (O00167 whole entry, looked up): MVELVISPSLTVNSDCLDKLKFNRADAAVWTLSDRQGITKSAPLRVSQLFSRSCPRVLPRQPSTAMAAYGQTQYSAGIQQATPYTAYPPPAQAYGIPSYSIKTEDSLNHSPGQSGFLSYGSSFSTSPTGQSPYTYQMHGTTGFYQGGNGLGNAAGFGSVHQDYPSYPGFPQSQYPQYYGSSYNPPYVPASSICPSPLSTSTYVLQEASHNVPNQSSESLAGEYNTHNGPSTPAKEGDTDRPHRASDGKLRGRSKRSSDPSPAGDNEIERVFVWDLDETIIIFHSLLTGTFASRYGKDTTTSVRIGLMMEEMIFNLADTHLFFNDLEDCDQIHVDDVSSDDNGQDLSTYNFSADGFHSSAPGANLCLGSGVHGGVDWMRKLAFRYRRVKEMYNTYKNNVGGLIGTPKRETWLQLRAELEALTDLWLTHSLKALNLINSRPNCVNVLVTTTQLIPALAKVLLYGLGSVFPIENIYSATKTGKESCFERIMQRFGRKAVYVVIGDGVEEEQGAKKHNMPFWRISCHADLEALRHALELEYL
# Target sequence (Q15475 whole entry, looked up): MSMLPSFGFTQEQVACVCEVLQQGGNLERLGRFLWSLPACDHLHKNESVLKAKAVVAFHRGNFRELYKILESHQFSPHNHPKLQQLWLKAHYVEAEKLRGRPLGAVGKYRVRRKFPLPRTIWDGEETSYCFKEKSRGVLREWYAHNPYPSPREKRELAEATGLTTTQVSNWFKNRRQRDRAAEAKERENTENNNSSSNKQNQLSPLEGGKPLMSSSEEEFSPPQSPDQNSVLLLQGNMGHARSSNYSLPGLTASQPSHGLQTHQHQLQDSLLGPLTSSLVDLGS
#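 Six1/Eya2 binding was read as AlphaScreen signal after compounds were pinned into GST-Six1 plus His-tagged Eya2 (5X stock 250/500 nM) in pH 8.0 Tris/NaCl/TCEP buffer, beads added, then incubated 1 h, 37 C, dark.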
# HP1b chromo inh = inhibitors of HP1-beta chromodomain binding to methylated histone tails. AlphaScreen HP1-beta / biotin-H3K9me3 peptide binding. Potency, µM (series often up to 114 µM), without a hit: at the top dose activity change, negative = inhibition, hits mostly inhibitors. hit rate 0.56% among 390,000. AID 540317; further: potency means the concentration at half of the fitted maximal effect; nearly all actives have a fitted effect of over 70% in size
#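 HP1-beta protein (50 nM final) preincubated 30 min at room temperature with biotinylated H3(1-18)K9me3 peptide (50 nM) in PBS pH 7.4, 0.01% Tween-20, then compound added for 30 min. AlphaScreen streptavidin donor/nickel chelate acceptor beads (10 ug/mL final), 30 min dark, luminescence read.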
# G9a inh = blocks human histone lysine methyltransferase G9a. Q96KQ7. G9a H3K9 monomethylation, AlphaScreen, 2 h. Potency, µM (titrated, usually from 102 µM), for the others: at the top dose activity, negative = inhibition, actives largely listed as inhibitors. hit rate 8.8% among 350,000. AID 504332; further: potency means the concentration at half of the fitted maximal effect; on the % scale 0 is the no-effect control and ±100 the full control effect; nearly all actives have a fitted effect of over 75% in size
#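 Compounds were preincubated with 20 nM G9a for 15 min, after which biotinylated H3K9 peptide (500 nM) and SAM (20 uM) started a 2 h room-temperature reaction. Monomethylated product was quantified by antibody-based AlphaScreen chemiluminescence.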
# The depositor's hits bear a star; ? = inconclusive; / = no result given; [ ] = another dose, or the depositor's remark. Unless noted, the call rests on the fitted dose curve; in most records, active means well fitted inhibition curve with a large enough effect; inconclusive means small, poorly fitted or top-dose-only effect; inactive means no such curve, though single readings can be large or run the other way.
SMILES,CtBP-E1A blk,JMJD2A Tudor inh,BAZ2B block,Six1-Eya2 inh,HP1b chromo inh,G9a inh
COc1ccc(C(NC(=O)C2CCN(CCOc3ccc(Cl)cc3)CC2)c2cccs2)cc1 (centres undefined),-12,/,/,5,/,/
COc1cc(CC(CC(=O)O)CC(C)OCc2ccccc2)cc(OC)c1 (centres undefined),11,14%,11%,13,23%,1.4µM*
CS(=O)(=O)N1CCc2cc(C(=O)Nc3ccc(COCC(F)(F)F)cc3)ccc21,8,4%,-23%,2,24%,2%
CCCCc1c(O)n(-c2ccccc2)[nH]c1=O,/,/,/,/,/,11µM*
Oc1[nH]c2ccccc2c1N=Nc1ccc(F)cc1,-7,-2%,-1%,-13,14%,?
Cc1cccc(N=C2N=C(N)c3ccccc32)c1,13,-27%,-9%,5,17%,31%[0.501 µM]
Cc1cc(C)nc(SCc2nc3nc(C)cc(C)n3c2Br)n1,-7,-9%,-19%,-1,24%,50µM*
CCOC(=O)CNC(=O)CSc1nnc(-c2ccccc2)c(-c2ccccc2)n1,-2,-8%,-30%,-13,24%,8%
CC(=O)c1cccc(NC(=O)c2ccc3c(c2)c(C)c(C)n3Cc2ccc(Cl)cc2)c1,/,?,-20%,/,16%,-5%[59 µM]
Cc1nc(S(=O)(=O)N2CCOCC2)c(C#N)c(C)c1Cl,5,79µM*,-25%,2,2%,81%[59 µM]
COCCn1c(-c2ccccc2)csc1=Nc1cccnc1,?,?,40µM*,-4,?,40µM*
CN(C(=O)CN1C(=O)/C(=C/c2ccccc2Cl)SC1=S)C1CCS(=O)(=O)C1 (centres undefined),1,?,-20%,-6,-6%,26%[59 µM]
CCOC(=O)c1scc(-c2ccc(C)cc2)c1S(=O)(=O)N1CCN(c2ccccc2)CC1,/,-25%,?,/,34%,-25%[59 µM]
COc1ccc(C(NC(=O)/C=C/c2ccco2)c2ccc(OC)c(OC)c2)cc1OC,-7,-26%,?,-9,-12%,8.9µM*
O=C(O)c1cc(S(=O)(=O)NC(Cc2c[nH]c3ccccc23)C(=O)O)ccc1Cl (centres undefined),/,-11%,-36%,0,39%,45µM*
Cc1cc2ccccc2n1CCNC(=O)c1ccc(Br)o1,-21,?,?,-25,?,35µM*
COC(=O)c1cc2c(-c3ccccc3)cc3ccccn3c-2c1C(=O)OC,?,45µM*,13µM*,?,?,13µM*
Cc1ccc(C(=O)CSc2nnc(-c3ccncc3)n2C)cc1,7,-11%,-12%,8,-9%,1%[59 µM]
CC(=O)C1=C(C)NC(SCc2cccc3ccccc23)=C(C#N)C1c1ccco1 (centres undefined),-5,10µM*,-8%,-12,37%,32µM*
Cc1ccccc1CN1CCN(c2ccc(S(=O)(=O)N3CCCC3)cn2)CC1,9,-8%,6%,-1,17%,-13%[59 µM]
CCC1Nc2ncnc(N3CCN(c4ccccn4)CC3)c2N(Cc2ccc(Cl)cc2)C1=O (centres undefined),-24,?,56µM*,-25,0%,-26%[2.33 µM]
COC(=O)C1=C(C)NC(C)=C(C(=O)O[C@@H]2CCCN(Cc3ccccc3)C2)[C@@H]1c1cccc([N+](=O)[O-])c1,-25,45µM*,/,-22,?,/
Cc1ccc2nc(N(CCN(C)C)C(=O)c3ccc4c(c3)OCCO4)sc2c1,-10,?,?,-15,15%,45µM*
O=S(=O)(NCCO)c1ccc2c(c1)Cc1cc(S(=O)(=O)NCCO)ccc1-2,10,-8%,3%,8,2%,6%
Nc1nc(NCc2ccco2)nc(N2CCCCCC2)c1[N+](=O)[O-],9,56µM*,50µM*,?,?,?
SMILES,CtBP-E1A blk,JMJD2A Tudor inh,BAZ2B block,Six1-Eya2 inh,HP1b chromo inh,G9a inh
CNc1nc2c(c(=O)n(C)c(=O)n2C)n1CC(O)COc1ccc(OC)cc1 (centres undefined),/,-25%,?,/,12%,-24%[59 µM]
O=C(OCc1cc(=O)n2nc(-c3cccs3)sc2n1)c1ccc(Cl)cc1,/,-25%,-25%,/,13%,14%[59 µM]
CC(=O)N(c1ccc2oc(=O)sc2c1)S(=O)(=O)c1ccc(C(=O)O)cc1,-17,-24%,-15%,9,11%,18µM*
CCc1nc2ccc(C(=O)Nc3cccc(NS(C)(=O)=O)c3)cn2c1N(CC)Cc1cccc(Br)c1,-10,/,/,-18,/,/
COc1ccc(S(=O)(=O)N2CCN(Cc3cccc(OC)c3)CC2)cc1,/,-4%,5%,14,45%,9%
Cn1cccc1/C=N\NC(=O)C1COc2ccc(C(C)(C)C)cc2O1 (centres undefined),/,-11%,35µM*,?,7%,/
CCOC(=O)CSc1nnc2n(Cc3ccccc3)c(=O)c3c4c(sc3n12)CCC4,-3,-15%[11.4 µM],1%,14,-26%,40µM*
NC(=S)NN=Cc1ccc(-c2ccc(S(=O)(=O)Nc3ncccn3)cc2)o1,-3,50µM*,/,?,?,/
COC(=O)Cc1ccc(N(Cc2ccccc2F)S(=O)(=O)c2ccc(C)cc2)cc1,-12,21%,-20%,-1,75%,15%
Cc1cc(N2CCN(c3ncccn3)CC2)nc2c(C)cccc12,4,13%,70%,5,59%,33%
Fc1ccc(C2CC(c3ccc(F)cc3)n3ncnc3N2)cc1 (centres undefined),0,-27%,-32%,0,17%,-20%
Cc1ccc(C2/C(=C(/O)c3cnn(-c4ccccc4)c3C)C(=O)C(=O)N2CCCN2CCOCC2)o1 (centres undefined),/,/,79µM*,/,/,10%[12.7 µM]
COc1ccc2nc(C)cc(SCC(NC(C)=O)C(=O)OC(C)C)c2c1 (centres undefined),3,-6%,-2%,4,49%,40µM*
CC1(C)OC(=O)C2(Cc3ccc(Cl)cc3N3CCCCC32)C(=O)O1 (centres undefined),/,-9%[57.1 µM],/,/,17%[57 µM],/
Cc1cccc(NC(=O)C2CCCN2S(=O)(=O)c2ccc3nc(-c4ccccc4)[nH]c3c2)c1 (centres undefined),/,-23%,?,/,12%,-9%[59 µM]
CN(C)S(=O)(=O)c1ccc(C(=O)NNC(=O)C2COc3ccccc3O2)cc1 (centres undefined),-11,-11%,-13%,2,50%,-4%
Cc1cc(C(O)c2ncc(-c3ccccc3C)[nH]2)ccc1F (centres undefined),-6,/,/,-7,/,/
COc1ccc(NCc2ccsc2)cc1,-14,56µM*,18µM*,-24,-19%,35µM*
c1ccc(Sc2ccccn2)cc1,5,-7%,/,6,6%,/
